Many of the other results were omitted from the sample, so hits are more common in it than they were.
12-LOX inh = Primary qHTS assay for inhibitors of human arachidonate 12S-lipoxygenase (ALOX12): Round 2. purified 12hLO, xylenol orange hydroperoxide absorbance. AID 1671190, 2021. hit rate 1.1% among 580,000. Potency, µM (highest dose often 108 µM), inactives show top-dose activity change, negative = inhibition, most hits filed as inhibitors; note: potency is the fitted concentration of half-maximal effect
Target sequence (P18054 whole entry, looked up): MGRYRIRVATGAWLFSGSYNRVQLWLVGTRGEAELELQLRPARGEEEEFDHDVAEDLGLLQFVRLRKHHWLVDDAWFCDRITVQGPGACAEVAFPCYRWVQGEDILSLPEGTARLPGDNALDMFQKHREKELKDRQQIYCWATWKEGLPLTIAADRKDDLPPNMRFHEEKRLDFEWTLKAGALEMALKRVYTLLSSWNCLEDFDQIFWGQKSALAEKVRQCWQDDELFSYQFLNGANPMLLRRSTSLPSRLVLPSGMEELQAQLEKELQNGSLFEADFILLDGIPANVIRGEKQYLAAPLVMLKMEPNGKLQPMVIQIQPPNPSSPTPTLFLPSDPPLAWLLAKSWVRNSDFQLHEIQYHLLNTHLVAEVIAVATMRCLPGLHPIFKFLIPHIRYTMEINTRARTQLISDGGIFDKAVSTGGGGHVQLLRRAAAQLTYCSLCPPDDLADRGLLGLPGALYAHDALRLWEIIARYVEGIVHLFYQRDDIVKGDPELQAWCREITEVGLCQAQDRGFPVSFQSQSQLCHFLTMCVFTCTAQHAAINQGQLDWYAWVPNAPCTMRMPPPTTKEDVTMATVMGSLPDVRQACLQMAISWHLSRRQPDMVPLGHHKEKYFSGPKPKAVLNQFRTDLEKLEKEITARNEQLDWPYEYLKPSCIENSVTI
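Hydroperoxide product was detected by ferrous iron/xylenol orange as the 573 to 405 nm absorbance ratio. Arachidonic acid at 40 uM (final) was turned over for 30 min at room temperature by 150 nM human 12hLO, pH 7.0 Hepes buffer, after 15 min compound preincubation.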
IL1B secr inh = qHTS for Inhibitors of Inflammasome Signaling: IL-1-beta AlphaLISA Primary Screen. hit rate 4.7% among 360,000. activity change, % at 57.5 µM. THP-1 LPS/ATP IL-1B secretion, AlphaLISA, 16 h; hits give low values; in the data active = activity change below about -50%; inconclusive = mostly about -30% to -49%
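THP-1 cells pretreated 1 hr with compounds (up to 57.5 uM final), then stimulated with LPS (250 ng/mL final) plus ATP (1.25 mM final); secreted IL-1B measured by AlphaLISA after 16 hr, decreased signal indicating inhibition.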
HT1080NT lethal = qHTS for induction of synthetic lethality in tumor cells producing 2HG: qHTS for the HT-1080-NT fibrosarcoma cell line; hit rate 1.6% among 360,000; Potency, µM (highest dose often 46.1 µM), inactives show top-dose activity, negative = less viability, usual class: cytotoxic; HT-1080-NT fibrosarcoma viability, CellTiter-Glo ATP luminescence, 48 h;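 note: NT is the 2HG producing partner of a matched IDH1 knockdown line; potency is the fitted concentration of half-maximal effect; 0% = DMSO-treated cells and -100% = media-only wells without cells; nearly all actives have a fitted effect of over 55% in size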
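Fibrosarcoma NT cells, 750 per well in 5% FBS RPMI, were exposed to compound for 48 hours. Viability: CellTiter-Glo luminescence.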
DT40 TDP1 CPT = qHTS for Inhibitors of human tyrosyl-DNA phosphodiesterase 1 (TDP1): qHTS in cells in presence of CPT; hit rate 12% among 420,000; chicken DT40 Tdp1-/-;hTDP1 cells + 20 nM CPT, ATP luminescence, 48 h; AID 686979, 2013; Potency, µM (series often up to 46.2 µM), for the others: at the highest dose activity change, negative = growth inhibition, hits mostly inhibitors; note: potency is the fitted concentration of half-maximal effect; nearly all actives have a fitted effect of over 55% in size
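Chicken DT40 Tdp1-/- cells stably complemented with human TDP1 were seeded at 400 cells/well in medium containing 20 nM camptothecin, exposed to pin-transferred compounds, and grown at 37 °C for at least 48 hr. Viability was read as ATP luminescence.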
DT40 TDP1 no CPT = qHTS for Inhibitors of human tyrosyl-DNA phosphodiesterase 1 (TDP1): qHTS in cells in absence of CPT; DT40 Tdp1-/- hTDP1 cells, no CPT, ATP luminescence, 48 h; Potency, µM (titrated, usually from 46.2 µM), for the others: at the top dose activity change, negative = growth inhibition, actives largely listed as inhibitors; hit rate 15% among 420,000; AID 686978, 2013; note: potency is the fitted concentration of half-maximal effect; nearly all actives have a fitted effect of over 55% in size
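Chicken DT40 Tdp1-/- cells stably complemented with human TDP1 were seeded at 400 cells/well with DMSO in place of 20 nM camptothecin. After compound pinning, cells grew at least 48 hr at 37 °C; viability read by CellTiter-Glo luminescence.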
HT1080 IDH1KD tx = qHTS for induction of synthetic lethality in tumor cells producing 2HG: qHTS for the HT-1080-IDH1KD cell line; HT-1080 IDH1 knockdown viability, ATP luminescence, 48 h; Potency, µM (highest dose often 46.1 µM), without a hit: at the highest dose activity, negative = toxicity, usual class: cytotoxic; hit rate 2% among 360,000; AID 686971, 2013;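 note: potency is the fitted concentration of half-maximal effect; 0% = DMSO wells and -100% = cell-free medium wells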
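Viability of IDH1-knockdown HT-1080 fibrosarcoma cells was assessed by CellTiter-Glo after 48 h at 37 °C with titrated compound; concentration-effect curves were classified by fit quality and response size.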
An asterisk follows results filed as active; i = inactive; ? = inconclusive; . = no result shown; ! = not confirmed by another sample; [ ] = another dose, or the depositor's remark. Unless noted, calls come from the whole dose curve; as a rule, active = well fitted curve in the direction sought with a large enough effect; inconclusive = small, poorly fitted or top-dose-only effect, or another doubt; inactive = no such curve, though single readings can be large; an effect the other way counts as inactive or inconclusive. Unless noted, % is set by controls: 0 for no effect and ±100 for the full control effect.

SMILES	12-LOX inh	IL1B secr inh	HT1080NT lethal	DT40 TDP1 CPT	DT40 TDP1 no CPT	HT1080 IDH1KD tx
COc1ccc([S+](=O)([O-])N2CCC(N3CCOCC3=O)CC2)cc1	5%[6.33 µM]	.	.	.	.	.
Cc1nc2n(c(=O)c1C)CN(CCN1CCOCC1)CN2c1ccc(Oc2ccccc2)cc1	-2%	.	.	.	.	.
COCC(=O)N[C@@H]1CN(Cc2ccccc2C)C[C@H]1CO	50%	.	.	.	.	.
CC1(C)CC(=O)C(C2C3=C(CC(C)(C)CC3=O)Oc3c(Br)cc(Br)cc32)=C(O)C1 (stereo unspecified)	?	30	7%	?	18µM*	5%
Oc1ccccc1C1C=C(c2ccc3c(c2)OCO3)NC(c2ccc(Br)cc2)N1 (stereo unspecified)	.	.	.	11µM*	11µM*	.
CCOc1ccccc1CN1CCCC(C(=O)c2ccc(OC)c(OC)c2)C1 (stereo unspecified)	0%	0	-1%	?	?	-18%
Cc1nc(CN2CCOC3(CCN(Cc4ccccc4Cl)CC3)C2=O)cs1	-28%[176 µM]	.	.	.	.	.
O=C1CCCC2=C1C(c1ccccc1F)c1c([nH]n(-c3ccccc3)c1=O)N2 (stereo unspecified)	-10%	.	.	.	.	.
CC(=O)N(C)c1ccc(NC(=O)Nc2ccc(Cl)cc2)cc1	0%	-25	-2%	?	18µM*	0%
CC(C)c1ccc(CNCC2CCCO2)cc1 (stereo unspecified)	1%	.	.	.	.	.
CC1(C)CCCC(C)(C#CCN2CCCCC2c2cccnc2)O1 (stereo unspecified)	-6%	.	.	.	.	.
COc1ccccc1N1CCc2c(C)nc3c(OC)cccc3c21	.	-72*	?	5.8µM*	4.1µM*	?
CCc1ccc(NC(=O)CSc2ncnc3ccccc23)cc1	-67%	.	.	.	.	.
COc1ccc(NC(=O)CSCC(=O)N(C)Cc2cccc(OC)c2OC)cc1	-1%	14	-11%	?	?	-1%
O=S(=O)(Nc1nc2ccccc2nc1Nc1cccc(F)c1)c1ccccc1	-28%	.	.	.	.	.
CCN(CC)CCn1c2ccccc2c2cnc(N=CN(C)C)c(C#N)c21	i	.	?	16µM*	16µM*	?
O=C1CSC(=S)N1/N=C/c1c(F)cccc1F	28µM*	16	9%	?	-9%	0%
Cc1cc(C)c2c(=O)n3c(nc2c1)C(Cc1ccc(O)cc1)NC(=O)c1cccnc1-3 (stereo unspecified)	-2%	-14	-28%	?	18µM*	-23%
O=C(CCc1cn(Cc2ccc(F)cc2)c2ccccc12)NCCc1ccc(Cl)cc1	0%	.	.	?	18µM*	.
NS(=O)(=O)c1cccc(NC(=O)c2cccs2)c1	-1%	-7	7%	21µM*	?	27%
CC1=C(C(=O)Nc2ccccc2)C(c2ccc(Cl)cc2)N2C(=O)CSC2=N1 (stereo unspecified)	-6%	.	.	.	.	.
Cc1ccc(S(=O)(=O)N2CCC(=O)N(C(COCc3ccccc3)C(C)C)CC2)cc1 (stereo unspecified)	?	0	-1%	?	?	-2%
CC(C)C(=O)Nc1ccc(NC(=O)CC(C)(C(=O)O)c2ccccc2)cc1 (stereo unspecified)	-5%	.	.	.	.	.
OC(CCCN1CCCCC1)(c1ccccc1)c1ccc(C(F)(F)F)cc1 (stereo unspecified)	-8%	-22	?	?	18µM*	?
COC(=O)c1ccc(Cn2nc(-c3ccc(C)cc3)ccc2=O)cc1	?	10	0%	16µM*!	?	3%
SMILES	12-LOX inh	IL1B secr inh	HT1080NT lethal	DT40 TDP1 CPT	DT40 TDP1 no CPT	HT1080 IDH1KD tx
COc1ccc(C(=O)NC2CCN(C(=O)c3cc4c(=O)[nH]c(C)cn4n3)CC2)c(C)c1	14%	.	.	.	.	.
O=C(c1ccccc1)c1ccc(OCCCCN2CCCCC2)cc1	?	-11	-13%	-18%	-1%	-7%
CCOC(=O)C1(CCOc2ccccc2)CCN(CC2CC2)CC1	-3%	-5	-2%	8%	-10%	0%
CN(C)c1ccc(-c2ccc3ncnc(NC4CC4)c3c2)cc1	-25%	.	.	8.2µM*	13µM*	.
COc1cccc(CN2CCCC3(CCN(C(=O)c4ccccn4)C3)C2=O)c1OC (stereo unspecified)	13%	.	.	.	.	.
O=C(O)C[C@@H]1CCN(C(=O)Nc2ccc(OC(F)(F)F)cc2)C[C@@H]1CCN1CCOCC1	-28%	.	.	.	.	.
Cc1ccc(Cc2c(C)nn(-c3nc(C)c(C(=O)N4CCCCC4C)s3)c2C)cc1 (stereo unspecified)	-1%	.	.	?	15µM*	.
OC1CCCN(c2ccc(-c3nc(-c4cccc(C(F)(F)F)c4)no3)cn2)C1 (stereo unspecified)	30%	.	.	.	.	.
O=C(c1ccccc1)C(CCC(CN1CCOCC1)C(=O)c1ccccc1)CN1CCOCC1 (stereo unspecified)	?	-118*	10µM*	0.73µM*	1.5µM*	8.2µM*
CC(=O)NC1=NN(C(C)=O)C(c2cc(Br)ccc2OCc2ccc(C)cc2)S1 (stereo unspecified)	-23%	.	.	.	.	.
COC(=O)c1ccccc1NC(=O)C(C)Oc1ccccc1 (stereo unspecified)	-3%	15	-4%	7.3µM*	5.8µM*	-23%
COc1ccc(NC(=O)c2noc3c2CC(C)CC3)c(OC)c1 (stereo unspecified)	-36%	.	.	.	.	.
CC(=O)Nc1ccc2c(=O)n(-c3ccccc3)sc2c1	1µM*	-104*	?	2.6µM*	3.3µM*	?
COc1cc(OC)c(-c2nnc(-c3ccc(OC)c(OC)c3OC)o2)cc1OC	-9%	-29	-15%	14µM*	13µM*	-14%
CCOC(=O)c1c(-c2ccccc2)csc1NC(=O)CSc1nncs1	-7%	0	-21%	23µM*	16µM*	-18%

Source: PubChem (National Center for Advancing Translational Sciences (NCATS))
